# According to PubChem BioAssay (NCATS):
# Results filed as inconclusive are left out. A call without a number means that no potency is given here. Activity calls are given as the source filed them. Unless noted, the call rests on the fitted dose curve; in most records, active means well fitted curve in the direction sought with a large enough effect; inconclusive means small, poorly fitted or top-dose-only effect, or another doubt; inactive means no such curve, though single readings can be large; an effect the other way counts as inactive or inconclusive.
# Assays:
# [1] = qHTS for differential inhibitors of proliferation of Plasmodium falciparum line W2 (AID 1883); conditions: Potency: Plasmodium falciparum W2 proliferation inhibition;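 further: potency means the concentration at half of the fitted maximal effect; parasites grown with compound for 72 h before lysis and staining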
# [2] = qHTS for differential inhibitors of proliferation of Plasmodium falciparum line HB3 (AID 1886); conditions: Potency: Plasmodium falciparum HB3 proliferation inhibition;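 further: potency means the concentration at half of the fitted maximal effect; parasites grown with compound for 72 h before SYBR Green readout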
# [3] = biological target: ATP-dependent DNA helicase Q1 (Homo sapiens) (UniProt P46063); assay: qHTS Validation Assay for Inhibitors of RecQ-Like Dna Helicase 1 (RECQ1) (AID 2353)
# Procedure, shortened: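 RECQ1T1 50 nM; forked duplex (20 bp + 30-nt ss tails) 200 nM, ATP 2 mM final; pH 8.0, 2 mM MgCl2, 2.5 ug/ml poly(dI-dC); 15 min compound preincubation; discontinuous kinetic read over 2 h at RT.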
# [4] = High Content Imaging Cell-Based qHTS for Inhibitors of the mTORC1 Signaling Pathway in MEF Cells (AID 2667); further: potency means the concentration at half of the fitted maximal effect
# Procedure, shortened: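 Read-out is the share of phospho-rpS6-positive cells per well, from Hoechst-normalized Alexa-488 Ser235/236 staining imaged on IN Cell. Cells: WT Tsc2-expressing Tsc2-/-, p53-/- MEFs exposed to compound for 24 hrs.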
# [5] = Cytometry Cell-Based qHTS for Inhibitors of the mTORC1 Signaling Pathway in MEF cells (AID 2668); further: potency means the concentration at half of the fitted maximal effect
# Procedure, shortened: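 WT MEFs (Tsc2-/-, p53-/- stably re-expressing WT Tsc2) in DMEM + 10% FBS received compounds 24 hrs after plating, for 24 hrs at 37 degree Celsius. Fixed cells stained with Alexa-488 anti-phospho-rpS6 Ser235/236 and propidium iodide; laser-scanning cytometry read-out.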
# [6] = biological target: Ubiquitin carboxyl-terminal hydrolase 2 (Homo sapiens) (UniProt O75604); assay: qHTS Validation Assay for Inhibitors of Ubiquitin-specific Protease USP2a Using CHOP2 as the Reporter (AID 463106)
# Procedure, shortened: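 Fluorescence read-out at Ex 485nm/Em 531nm after 60min RT, following addition of 25nM Ub-CHOP2 plus 25nM reporter substrate to USP2 core (10nM) pretreated 30min with compound. Data normalized to NEM full inhibition; concentration-response curves fitted.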
# [7] = biological target: DNA polymerase III PolC-type (Bacillus subtilis (strain 168)) (UniProt P13267); assay: qHTS Validation Assay for the Inhibitors of DNA Replication in Gram-Positive Bacteria (AID 485295); further: potency means the concentration at half of the fitted maximal effect
# Procedure, shortened: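 Reconstituted B. subtilis holoenzyme (Pol III, beta clamp, SSB, primase) was preincubated with compound at room temperature, then given single-stranded circular M13Gori plus dNTPs and NTPs. EDTA-containing PicoGreen stopped the reaction, and dsDNA product was read by fluorescence.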
# [8] = biological target: Tumor susceptibility gene 101 protein (Homo sapiens) (UniProt Q99816); assay: qHTS Validation Assay for Iinhibitors of HIV-1 Budding by Blocking the Interaction of PTAP/TSG101 (AID 485342; calls by dose curve)
# Procedure, shortened: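 Tsg101 binding domain (10 uM final) in pH 7.5 HEPES/NaCl/Tween 20/EDTA/TCEP buffer was mixed with pin-transferred compounds, then FITC-labeled PTAP peptide (50 nM final) was added; after 20 min at r.t., fluorescence polarization was read.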
# [9] = Cytometric Cell-Based qHTS for Inhibitors of the mTORC1 Signaling Pathway in MEF (Tsc2-/-, p53-/-) Cells (AID 2660);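 further: Tsc2 and p53 null MEFs carrying empty vector with compound for 24 h; percent of cells above a phospho-rpS6 to PI ratio cutoff in each well; series mostly up to about 38 µM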
# Procedure, shortened: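 Readout: Alexa-488 phospho-rpS6 (Ser235/236) intensity divided by PI intensity, thresholded against 7.5 nM rapamycin wells and reported as % positive cells. PI cell count served as the viability measure. Compound exposure was 24 hrs at 37 degree Celsius.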
# [10] = High Content Imaging Cell-Based qHTS for Inhibitors of the mTORC1 Signaling Pathway in MEF (Tsc2-/-, p53-/-) Cells (AID 2666);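 further: percent of cells scored positive for phospho-rpS6 Ser235/236 immunostaining by imaging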
# Procedure, shortened: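 MEF Tsc2-/- p53-/- (empty vector), DMEM/10% FBS; cpd 24 h 37 °C; PFA fix, Alexa-488 p-rpS6 S235/236 Ab, Hoechst; imaged; rapamycin-defined inhibition; % positive cells/well.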
# [11] = qHTS for differential inhibitors of proliferation of Plasmodium falciparum line Dd2 (AID 1882); conditions: Potency: Plasmodium falciparum Dd2 proliferation inhibition;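 further: series mostly up to about 29 µM; compound exposure of 72 h on infected erythrocytes; nearly all actives have a fitted effect of over 65% in size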
# Procedure, shortened: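 RBC culture, 0.3% parasitemia / 2.5% Hct final; cpd added by pin tool in DMSO; 72 h, 37 C, 5% CO2; lysis buffer + SYBR Green I, o/n RT dark; FI 485/535; norm. to artemisinin 0.29 uM and DMSO.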
# [12] = qHTS Assay for Modulators of Human Peripheral Myelin Protein 22 (PMP22) Expression/Activity (AID 1967; active means well fitted curve in the direction sought with a large enough effect in the signal ratio; the % refers to the signal ratio)
# Procedure, shortened: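 MSC80 mouse Schwann cells stably carrying Pmp22 promoter–green click beetle luciferase plus EF-alpha–red luciferase control were dosed for 24h at 37 °C. Dual-colour luminescence was filter-overlap corrected; %Activity came from green/red ratio versus untreated cells.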
# [13] = biological target: RecQ-like DNA helicase BLM (Homo sapiens) (UniProt P54132); assay: qHTS Validation Assay for Inhibitors of Bloom's syndrome helicase (BLM) (AID 2364)
# Procedure, shortened: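 50 nM BLM preincubated 15 min at room temperature with compound in pH 8.0 Tris buffer containing 2.5 ug/ml poly(dI-dC); started with 200 nM TAMRA/BHQ-2 forked duplex and 2 mM ATP (final). Unwinding read as TAMRA fluorescence increase, two reads 2 h apart.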
# [14] = Validation screen for small molecules that induce DNA re-replication in MCF 10A normal breast cells (AID 463097); further: nearly all actives have a fitted effect of over 60% in size
# Procedure, shortened: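 Readout: Hoechst nuclear fluorescence intensity, 405 ex / 500-530 em, by scanning plate imager; re-replication scored as increase in nuclei with elevated DNA content. Cells exposed to compound 48 hr, 37 C, 5% CO2 beforehand.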
# [15] = qHTS Validation Assay to Find Inhibitors of Chronic Active B-Cell Receptor Signaling (AID 485345; active means well fitted curve in the direction sought with a large enough effect in the main read-out, with a control signal flat, not every such curve was filed as active)
# Procedure, shortened: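 TMD8 ABC-DLBCL cells stably carrying doxycycline-inducible IkappaBalpha–green luciferase fusion plus unfused red luciferase; compounds 46 uM to 3 nM, 4 h at 37C with doxycycline. Corrected green/red luminescence ratio normalized to 10 uM MG-132 and basal cell wells; curves fitted.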
# [16] = biological target: Ferritin light chain (Equus caballus) (UniProt P02791); assay: qHTS Validation Assay for Identification of Novel General Anesthetics (AID 2323); further: series mostly up to about 77 µM
# Procedure, shortened: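 Competitive displacement of profluorescent 1-aminoanthracene (1-AMA, 50% saturated solution in PBS) from 10 uM horse-spleen apoferritin. Compounds incubated 10 min at room temperature; fluorescence read at 380 nm excitation/535 nm emission, normalized to free 1-AMA and complex, fitted with four-parameter Hill equation.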
# Ferritin light chain (Equus caballus), sequence (P02791 2-175 limits assumed): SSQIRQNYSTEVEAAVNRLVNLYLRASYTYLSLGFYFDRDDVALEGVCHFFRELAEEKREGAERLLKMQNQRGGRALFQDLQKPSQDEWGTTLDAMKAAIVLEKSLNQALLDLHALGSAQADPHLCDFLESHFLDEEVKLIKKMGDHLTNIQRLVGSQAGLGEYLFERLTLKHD
# Ubiquitin carboxyl-terminal hydrolase 2 (Homo sapiens), sequence (O75604 whole entry, looked up): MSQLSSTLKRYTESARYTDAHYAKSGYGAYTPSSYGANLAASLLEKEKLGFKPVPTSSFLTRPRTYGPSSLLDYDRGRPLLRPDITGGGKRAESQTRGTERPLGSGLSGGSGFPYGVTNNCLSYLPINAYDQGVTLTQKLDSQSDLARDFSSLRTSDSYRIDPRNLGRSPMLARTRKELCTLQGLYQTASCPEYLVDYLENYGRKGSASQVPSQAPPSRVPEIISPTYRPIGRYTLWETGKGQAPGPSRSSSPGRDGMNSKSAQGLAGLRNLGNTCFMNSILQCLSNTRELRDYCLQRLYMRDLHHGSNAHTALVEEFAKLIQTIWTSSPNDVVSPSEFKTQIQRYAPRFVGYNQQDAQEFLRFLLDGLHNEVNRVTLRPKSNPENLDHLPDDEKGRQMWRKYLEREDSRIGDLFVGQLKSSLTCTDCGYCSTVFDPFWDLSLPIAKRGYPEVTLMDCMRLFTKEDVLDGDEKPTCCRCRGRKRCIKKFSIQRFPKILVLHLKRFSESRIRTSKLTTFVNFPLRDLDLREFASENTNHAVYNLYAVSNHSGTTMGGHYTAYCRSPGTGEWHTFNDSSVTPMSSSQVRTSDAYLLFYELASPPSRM
# RecQ-like DNA helicase BLM (Homo sapiens), sequence (P54132 whole entry, looked up): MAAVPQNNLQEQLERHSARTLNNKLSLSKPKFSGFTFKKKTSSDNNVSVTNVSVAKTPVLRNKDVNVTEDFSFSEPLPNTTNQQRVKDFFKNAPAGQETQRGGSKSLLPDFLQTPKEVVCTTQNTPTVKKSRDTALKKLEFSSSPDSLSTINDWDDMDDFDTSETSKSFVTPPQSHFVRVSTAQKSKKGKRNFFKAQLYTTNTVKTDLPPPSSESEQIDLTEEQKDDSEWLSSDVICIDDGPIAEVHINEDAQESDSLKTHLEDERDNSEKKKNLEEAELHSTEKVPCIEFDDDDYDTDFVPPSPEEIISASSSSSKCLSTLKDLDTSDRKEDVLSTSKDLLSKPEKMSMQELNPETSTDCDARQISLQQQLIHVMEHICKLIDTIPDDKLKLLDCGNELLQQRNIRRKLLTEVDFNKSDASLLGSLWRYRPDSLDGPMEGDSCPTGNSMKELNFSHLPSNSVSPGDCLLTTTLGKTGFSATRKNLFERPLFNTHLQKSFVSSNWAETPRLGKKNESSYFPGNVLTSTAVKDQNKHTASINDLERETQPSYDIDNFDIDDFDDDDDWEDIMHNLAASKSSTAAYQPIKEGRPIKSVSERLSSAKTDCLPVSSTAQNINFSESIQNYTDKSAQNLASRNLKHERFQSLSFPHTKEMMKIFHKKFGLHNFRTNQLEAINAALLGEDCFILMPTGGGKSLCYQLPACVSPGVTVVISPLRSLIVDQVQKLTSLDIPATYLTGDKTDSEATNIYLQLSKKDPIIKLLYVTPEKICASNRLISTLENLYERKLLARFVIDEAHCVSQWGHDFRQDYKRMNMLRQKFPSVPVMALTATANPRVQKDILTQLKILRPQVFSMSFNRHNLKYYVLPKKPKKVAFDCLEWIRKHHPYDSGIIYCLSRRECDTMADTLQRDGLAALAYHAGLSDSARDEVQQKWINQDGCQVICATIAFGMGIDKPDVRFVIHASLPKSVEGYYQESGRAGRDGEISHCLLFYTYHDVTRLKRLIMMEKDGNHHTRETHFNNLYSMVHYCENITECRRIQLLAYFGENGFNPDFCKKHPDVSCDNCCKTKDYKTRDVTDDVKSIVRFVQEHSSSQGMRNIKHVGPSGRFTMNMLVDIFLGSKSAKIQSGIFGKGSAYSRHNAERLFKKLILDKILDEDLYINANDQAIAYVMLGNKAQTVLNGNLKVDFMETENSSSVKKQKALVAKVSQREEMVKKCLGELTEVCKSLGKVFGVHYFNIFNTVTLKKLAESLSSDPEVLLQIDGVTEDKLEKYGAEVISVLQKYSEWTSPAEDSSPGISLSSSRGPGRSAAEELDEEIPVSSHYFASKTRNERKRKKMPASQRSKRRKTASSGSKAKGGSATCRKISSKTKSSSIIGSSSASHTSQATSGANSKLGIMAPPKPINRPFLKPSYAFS
# Tumor susceptibility gene 101 protein (Homo sapiens), sequence (Q99816 whole entry, looked up, the tested form may be a part): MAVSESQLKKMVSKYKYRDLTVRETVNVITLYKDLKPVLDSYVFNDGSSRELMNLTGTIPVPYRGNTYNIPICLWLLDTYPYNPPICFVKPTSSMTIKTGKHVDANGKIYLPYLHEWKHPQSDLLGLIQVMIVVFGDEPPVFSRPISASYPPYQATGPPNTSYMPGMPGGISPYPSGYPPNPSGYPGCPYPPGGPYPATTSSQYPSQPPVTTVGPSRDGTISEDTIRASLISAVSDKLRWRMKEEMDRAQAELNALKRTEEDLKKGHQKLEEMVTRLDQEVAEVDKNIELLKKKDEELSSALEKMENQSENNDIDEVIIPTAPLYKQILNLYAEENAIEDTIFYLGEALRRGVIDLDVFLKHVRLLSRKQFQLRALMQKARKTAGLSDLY
# DNA polymerase III PolC-type (Bacillus subtilis (strain 168)), sequence (P13267 whole entry, looked up): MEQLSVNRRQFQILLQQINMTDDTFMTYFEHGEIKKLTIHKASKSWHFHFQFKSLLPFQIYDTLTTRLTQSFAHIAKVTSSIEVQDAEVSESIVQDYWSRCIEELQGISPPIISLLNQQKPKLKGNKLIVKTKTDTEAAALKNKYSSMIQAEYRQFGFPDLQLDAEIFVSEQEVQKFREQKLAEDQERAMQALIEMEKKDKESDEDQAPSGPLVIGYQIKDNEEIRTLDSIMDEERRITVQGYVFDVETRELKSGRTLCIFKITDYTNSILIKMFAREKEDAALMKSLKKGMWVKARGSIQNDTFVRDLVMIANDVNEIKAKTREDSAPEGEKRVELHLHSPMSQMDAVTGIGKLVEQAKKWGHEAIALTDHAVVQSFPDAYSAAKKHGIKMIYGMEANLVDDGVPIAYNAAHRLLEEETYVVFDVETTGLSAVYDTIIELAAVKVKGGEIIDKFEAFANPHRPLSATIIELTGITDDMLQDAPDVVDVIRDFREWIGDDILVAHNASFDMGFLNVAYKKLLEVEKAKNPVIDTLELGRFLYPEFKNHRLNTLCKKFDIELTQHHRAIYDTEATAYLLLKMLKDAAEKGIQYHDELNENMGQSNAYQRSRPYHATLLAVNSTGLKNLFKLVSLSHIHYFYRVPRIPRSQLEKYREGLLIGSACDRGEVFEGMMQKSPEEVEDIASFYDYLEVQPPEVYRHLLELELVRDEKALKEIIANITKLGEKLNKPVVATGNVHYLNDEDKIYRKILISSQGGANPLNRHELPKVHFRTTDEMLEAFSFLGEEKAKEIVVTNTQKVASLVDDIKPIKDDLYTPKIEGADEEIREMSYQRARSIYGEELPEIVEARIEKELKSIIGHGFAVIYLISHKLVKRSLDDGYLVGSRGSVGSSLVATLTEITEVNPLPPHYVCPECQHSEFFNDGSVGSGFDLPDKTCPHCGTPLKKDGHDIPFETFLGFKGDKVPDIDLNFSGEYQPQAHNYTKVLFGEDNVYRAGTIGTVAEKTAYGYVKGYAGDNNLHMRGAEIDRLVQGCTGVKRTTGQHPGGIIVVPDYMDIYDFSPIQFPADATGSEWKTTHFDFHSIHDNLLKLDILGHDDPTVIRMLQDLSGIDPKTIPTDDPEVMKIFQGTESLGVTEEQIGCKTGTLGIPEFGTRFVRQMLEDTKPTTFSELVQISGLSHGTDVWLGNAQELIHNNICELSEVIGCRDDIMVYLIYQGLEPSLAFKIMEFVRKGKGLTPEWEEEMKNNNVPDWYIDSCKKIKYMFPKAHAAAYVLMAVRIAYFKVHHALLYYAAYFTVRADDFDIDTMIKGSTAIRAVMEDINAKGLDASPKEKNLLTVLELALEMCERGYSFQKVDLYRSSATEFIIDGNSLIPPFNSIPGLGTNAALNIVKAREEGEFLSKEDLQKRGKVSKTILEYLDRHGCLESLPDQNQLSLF
# ATP-dependent DNA helicase Q1 (Homo sapiens), sequence (P46063 whole entry, looked up): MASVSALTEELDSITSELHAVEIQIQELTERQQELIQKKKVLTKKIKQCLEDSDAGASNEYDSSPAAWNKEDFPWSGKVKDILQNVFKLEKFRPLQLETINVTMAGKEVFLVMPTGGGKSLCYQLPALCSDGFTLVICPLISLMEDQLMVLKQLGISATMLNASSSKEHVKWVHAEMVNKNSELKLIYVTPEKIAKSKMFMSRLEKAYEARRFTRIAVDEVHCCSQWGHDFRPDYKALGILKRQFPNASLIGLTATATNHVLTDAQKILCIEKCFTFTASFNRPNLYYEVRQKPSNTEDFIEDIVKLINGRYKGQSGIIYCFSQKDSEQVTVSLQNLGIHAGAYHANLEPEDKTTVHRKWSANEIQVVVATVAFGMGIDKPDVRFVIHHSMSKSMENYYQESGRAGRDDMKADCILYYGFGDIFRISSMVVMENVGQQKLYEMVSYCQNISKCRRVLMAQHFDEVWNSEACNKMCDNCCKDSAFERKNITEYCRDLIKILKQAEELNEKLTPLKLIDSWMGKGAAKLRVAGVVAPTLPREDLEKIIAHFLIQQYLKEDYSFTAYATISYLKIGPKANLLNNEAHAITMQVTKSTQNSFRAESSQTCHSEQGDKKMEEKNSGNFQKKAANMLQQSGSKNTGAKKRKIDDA
Compound,Potency [1],Potency [2],Potency [3],Potency [4],Potency [5],Potency [6],Potency [7],outcome [8],outcome [9],Potency [10],Potency [11],outcome [12],Potency [13],Potency [14],outcome [15],Potency [16]
CCCCCCCC/C=C\CCCCCCCC(=O)NCCc1ccc(O)c(O)c1,7.94 µM (active),12.6 µM (active),inactive,5.21 µM (active),3.69 µM (active),inactive,18.9 µM (active),inactive,,,,,,,,
C[C@H]1CC2C3CCC4=CC(=O)C=C[C@]4(C)[C@@]3(Cl)[C@@H](O)C[C@]2(C)[C@@]1(O)C(=O)CO (some centres not stated),,,,inactive,inactive,inactive,inactive,inactive,inactive,inactive,,,,,,
Nc1ncnc2c1nc(Sc1ccc(Cl)cc1)n2[C@H]1OC2COP(=O)(O)O[C@@H]2C1O (some centres not stated),,,,inactive,inactive,inactive,inactive,inactive,inactive,inactive,,,,,,
CN1CCc2cc(Cl)c(O)cc2[C@@H](c2ccccc2)C1,,,,inactive,inactive,inactive,inactive,inactive,inactive,inactive,,,,,,
O=C(c1ccc2c(c1)OCCO2)N1CCCCC1,,,,inactive,inactive,,inactive,inactive,inactive,inactive,inactive,inactive,inactive,inactive,inactive,
O=C1Nc2ccc(I)cc2/C1=C/c1cc(Br)c(O)c(Br)c1,15.8 µM (active),10 µM (active),inactive,inactive,,,21.2 µM (active),inactive,inactive,inactive,,,,,,
CC[C@H](NC(=O)c1c(C)c(-c2ccccc2)nc2ccccc12)c1ccccc1,8.91 µM (active),12.6 µM (active),inactive,inactive,inactive,inactive,inactive,inactive,inactive,inactive,,,,inactive,,inactive
S=C(S)N1CCCC1,,,inactive,,,inactive,inactive,inactive,,,,,inactive,,,inactive
CC(/C=C/c1cccc(Oc2ccc(F)cc2)c1)N(O)C(N)=O (configuration not stated),10 µM (active),,inactive,inactive,,inactive,inactive,inactive,inactive,inactive,,,,inactive,inactive,
N#C/C(=C\c1ccc(O)c(O)c1)C(=O)NCCCNC(=O)/C(C#N)=C/c1ccc(O)c(O)c1,,,,inactive,inactive,inactive,,inactive,inactive,inactive,,,,inactive,,
O=C(OCCN1CCOCC1)C1(c2ccccc2)CCCCC1,4.47 µM (active),,inactive,inactive,,inactive,inactive,inactive,inactive,inactive,,inactive,inactive,inactive,inactive,inactive
c1ccc(C(NCCNC(c2ccccc2)c2ccccc2)c2ccccc2)cc1,,,,13.1 µM (active),18.5 µM (active),inactive,inactive,inactive,inactive,inactive,,,,,,
Cn1c(=O)c2[nH]c(-c3ccc(S(=O)(=O)O)cc3)nc2n(C)c1=O,,,inactive,inactive,inactive,inactive,inactive,inactive,inactive,inactive,inactive,inactive,inactive,inactive,,
NC(N)=NC(N)=Nc1cccc(Cl)c1,5.01 µM (active),8.91 µM (active),inactive,inactive,inactive,inactive,inactive,,inactive,inactive,,,,inactive,inactive,inactive
